Inconclusive results are not listed. A call without a number means that no potency is given here. Calls of active or inactive are those of the source. The call rests on the fitted dose curve; in most records, active means well fitted activation curve with a large enough effect; inconclusive means small, poorly fitted or top-dose-only effect; inactive means no such curve, though single readings can be large or run the other way.
Potency means the concentration at half of the fitted maximal effect.

A short description of the assay: qHTS Assay for NPC1 Promoter Activators: Hit Validation Using Renila Luciferase Read-Out for NPC1. The settings on record: Huh7 NPC1 promoter-luciferase reporter, luminescence, 24 h; series mostly up to 76.9 µM. The procedure, abridged:
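Luciferase reporter read-out: promoter activation measured by luminescence after 10 min with detection reagent at room temperature. Cells were Huh7 with a stable NPC promoter-luciferase construct, treated 24 h at 37 deg C.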
As to `Cc1noc(/C=C/N(C)C)c1S(=O)(=O)N1CCCC(C(=O)N2CCCCC2)C1` (centres undefined), the Potency entry was “inactive”.

For the molecule `CCc1cc(C(=O)Nc2ccccc2)cs1`, the Potency result was “inactive”.

On to `COCCSc1ncnc2c1oc1nc3c(cc12)COC(C)(C)C3`, for which the Potency result is “inactive”.

With `O=CN1CCN(C(=O)c2ccccc2Cl)CC1`, the Potency entry was “inactive”.

As to `COc1ccc(S(=O)(=O)NC(C(=O)NCCc2ccccn2)C(C)C)cc1` (centres undefined), the Potency result was “inactive”.

For the molecule `Cc1ccc(C(=O)c2cncc(Br)c2)cc1`, the Potency result is “inactive”.

`N#CC/C(N)=N/NC(=O)CCCNc1ncc(C(F)(F)F)cc1Cl`: the Potency result is “inactive”.

Take `CC(Sc1nnc(C(F)(F)F)n1C)C(=O)Nc1ccc(S(N)(=O)=O)cc1` (centres undefined): the Potency result is “inactive”.

With `Cc1cc(C)cc(N(CC(=O)NC2CCCC2)C(=O)CNC(=O)c2ccco2)c1`, the Potency result is “inactive”.

Turning to `O=C(NCCc1c[nH]c2ccccc12)C(=O)NCC(c1ccco1)N1CCN(c2ccccc2F)CC1` (centres undefined), the Potency result was “inactive”.

Take `CCN(CC)S(=O)(=O)c1ccc(NCc2ccccn2)nc1`: the Potency result was “inactive”.

For `CCOc1cc(C(=O)N=c2sccn2C)ccc1OC(F)F`, the Potency entry is “inactive”.

With `COc1cccc(C(C(=O)NC2CCCC2)N(CCC(C)C)C(=O)CCC(=O)Nc2cc(C)on2)c1` (centres undefined), the Potency entry is “inactive”.

Regarding `Cc1ccc(C)c(Nc2cc(C)nc3ncnn23)c1`, the Potency entry was “inactive”.

Regarding `COc1ccc(-c2noc(N3CCCC(C(=O)Nc4ccccc4F)C3)n2)cc1` (centres undefined), the Potency entry was “inactive”.

As to `COc1ccccc1NC(=S)NCc1ccc(Cl)cc1`, the Potency result was “inactive”.

For the molecule `O=[N+]([O-])c1cnccc1Nc1ccc(F)cc1`, the Potency entry is “inactive”.

As to `O=C(NCCSCc1c(F)cccc1Cl)c1ccc(CN2CCOCC2)cc1`, the Potency entry was “inactive”.

Take `Nc1nc(SCCO)[nH]c(=O)c1NC(=O)c1ccco1`: the Potency entry was “inactive”.

`CCCNC(=O)C1CCN(S(=O)(=O)c2ccc3[nH]c(=O)ccc3c2)CC1`: the Potency entry was “inactive”.

As for `CC(=O)c1cccc(NC(=O)N2CCOCC2)c1`, the Potency result is “inactive”.

For `CC(C)CC(=O)N1CCN(c2ccc(NC(=O)c3ccco3)cc2)CC1`, the Potency entry is “inactive”.

On to `NC(=O)COC(=O)c1ccc2noc(-c3ccccc3)c2c1`, for which the Potency result was “inactive”.

As to `COc1ccc2oc(=O)c(C(=O)NC(C)c3ccccc3)cc2c1` (centres undefined), the Potency result was “inactive”.

Regarding `O=C(CCS(=O)(=O)c1ccccc1)Nc1ccc(-c2nc3ccccc3s2)cc1`, the Potency entry is “inactive”.

Consider `CC(=O)Nc1ccc(-c2csc(Nc3ncccn3)n2)cc1`, for which the Potency result is “inactive”.

Consider `O=C(CCCN1C(=O)C(c2ccccc2)Oc2cccnc21)Nc1ccccc1Cl` (centres undefined), for which the Potency entry is “inactive”.

In the case of `N#C/C(=C\c1ccc[nH]1)C(=O)Nc1ccccc1Cl`, the Potency is 23.2 µM (active).

Regarding `Cc1nn(CCCC(=O)NCc2ccc(F)cc2)c(C)c1[N+](=O)[O-]`, the Potency result is “inactive”.

On to `COC(=O)CSc1nc2cc3c(cc2cc1C#N)OCO3`, for which the Potency entry is “inactive”.

Regarding `Cc1cccc(N2CCN(C(=S)c3ccccc3)CC2)c1`, the Potency result is “inactive”.

Take `Cc1cccc(C)c1NC(=O)Nc1cccs1`: the Potency result was “inactive”.

`Cc1ccc(N=Cc2sc(O)c3ccccc23)c(C)c1`: the Potency result is “inactive”.

For the molecule `CCOC(=O)c1cc2sccc2n1CC(=O)N1CCCc2ccccc21`, the Potency entry was “inactive”.

For the molecule `Cc1nc(-c2ccc(S(=O)(=O)Oc3ccc(Cl)cc3Cl)s2)cs1`, the Potency result was “inactive”.

Consider `O=C(O)C1=CC[C@@H](c2ccc(Cl)cc2)N(S(=O)(=O)c2ccc(Cl)cc2)[C@H]1c1ccccc1`, for which the Potency is 14.6 µM (active).

As for `Cc1ccccc1NC(=O)Cc1nc(COC(=O)CC(C)c2ccccc2)cs1` (centres undefined), the Potency result is “inactive”.

Regarding `Cc1ccc2c(c1)sc1nc(=O)n(-c3ccccc3)c(=O)n12`, the Potency entry is “inactive”.

For the molecule `Cn1c(CCN2CCN(c3ccccc3)CC2)nc2cc(NC(=O)c3ccco3)ccc21`, the Potency entry was “inactive”.

These data come from PubChem BioAssay AID720526 (National Center for Advancing Translational Sciences (NCATS), 2013).
